# The panel holds about 83,000 compounds, 20% with a hit somewhere; the sample as a whole holds those more often.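 Treatment: one concentration, 48 hours, 96-well format. Scoring: percent growth, with anything below 10 considered active.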 Calls of active or inactive are those of the source.
# Tested on: SNB-75 CNS
# Experiment: NCI-60 one-dose screen, 48 h (100 = growth as untreated, 0 = no growth, -100 = all killed)
# Settings: 10 µM unless noted
row,SMILES,growth
1,CCOC(=O)C1=C(C(F)(F)F)NC(=S)NC1CN1C(=O)c2ccccc2C1=O (stereo not given),104% (inactive)
2,CC(=O)NCCN,89.7% (inactive)
3,COc1ccc(Cn2cc3c(c2)-c2oncc2CC3)cc1OC,0.447% (active)
4,Cc1ccc(C(=O)Nc2ccc(CN3CCN(C)CC3)c(C(F)(F)F)c2)cc1C#Cc1cncc2ncccc12,-83.9% (active)
5,Cc1nc2c(nnn2-c2ccccc2)c2nc(-c3ccc(Cl)cc3)oc(=O)c12,91.4% (inactive)
6,CC(=O)Nc1nc(C)c(C(=O)N/N=C/c2cccs2)s1,72% (inactive)
7,CCCC(CCC)Oc1ccc(CCCC2=C(O)c3ccccc3C(=O)C2=O)cc1,46.1% (inactive)
8,COc1ccc(-c2cc(C#N)c(NNC(C)=O)[nH]2)cc1,119% (inactive)
9,CCCCCCCCCCCCCCCCCC(=O)Nc1ccc(O)cc1,72% (inactive)
10,COc1ccc2c(N)ncc(C#Cc3cc(C(=O)Nc4ccc(CN5CCN(C)CC5)c(C(F)(F)F)c4)cnc3C)c2c1,-11.1% (active)
11,COC(=O)C1CC(=O)N(C(=O)Nc2ccc(Cl)cc2Cl)C1 (stereo not given),98.7% (inactive)
12,COC(=O)CC(=O)C(=O)OC,92.2% (inactive)
13,COc1ccc(C2=NN(C(=O)c3cc(-c4ccc(C)cc4)nc4ccccc34)C(c3cc(-c4ccccc4)nn3-c3ccccc3)C2)cc1 (stereo not given),88.3% (inactive)
14,O=C(Nc1cccc(Cn2c(=O)[nH]c3ccc(Oc4ncccn4)cc3c2=O)c1)c1ccc(Cl)cc1,50.9% (inactive)
15,CC(=O)Nc1ccc(CC#N)cc1Br,91% (inactive)

# — PubChem BioAssay (NCI)
